TGFb SMAD3 inh = blocks TGF-b signaling; HepG2 CAGA-GFP TGF-b/SMAD3 reporter, GFP fluorescence, 18 h; TGF-beta stimulated, 500 pg/mL final; 410,000 tested, 1.2% active; Potency, µM (titrated, usually from 46.1 µM), inactives show at the highest dose activity, negative = inhibition, usual class: inhibitors; further: on the % scale 0 is the no-effect control and ±100 the full control effect; nearly all actives have a fitted effect of over 65% in size
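TGF-beta reporter screen: HEPG2 CAGA-GFP, 1% FBS, 500 pg/mL TGF-beta final, 18 h; per-cell GFP summed per well; curves fitted and categorized by class.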
Gal4-VP16 FLuc = counter-screen for ROR gamma inhibitors: Gal4-VP16 reporter; Potency, µM (series often up to 53.6 µM), without a hit: top-dose activity, negative = inhibition, usual class: inhibitors; AID 2546; 310,000 tested, 3.5% active; Drosophila S2 Gal4-VP16 UAS-luciferase, luminescence, 20 h;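 further: Gal4-VP16 expression switched on by copper sulfate through the metallothionein promoter; on the % scale 0 is the no-effect control and ±100 the full control effect; nearly all actives have a fitted effect of over 50% in size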
ATXN2 expr inh = inhibitors of ATXN2 expression | HEK-293 ATXN2-luciferase reporter, luminescence, 24 h | AID 1745845 | 360,000 tested, 0.72% active | Potency, µM (series often up to 57 µM), for the others: at the top dose activity change, negative = inhibition, most hits filed as inhibitors; further: on the % scale 0 is the no-effect control and ±100 the full control effect; nearly all actives have a fitted effect of over 55% in size
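ATXN2-luciferase reporter cells (luciferase flanked by upstream and downstream ATXN2 gene portions) were treated 24 h at 37 °C with compounds at up to 57 uM. SteadyGlo luminescence gave expression; GF-AFC fluorescence gave viability.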
RORgamma inh = inhibitors of mouse ROR gamma transcriptional activity; P51450; Drosophila S2 Gal4-RORgamma UAS-luciferase reporter, 20 h; Potency, µM (doses to about 53.6 µM), for inactives: at the highest dose activity change, negative = inhibition, most hits filed as inhibitors; 310,000 tested, 5.4% active; further: on the % scale 0 is the no-effect control and ±100 the full control effect; nearly all actives have a fitted effect of over 60% in size
Target sequence (P51450 whole entry, looked up, the tested form may be a part): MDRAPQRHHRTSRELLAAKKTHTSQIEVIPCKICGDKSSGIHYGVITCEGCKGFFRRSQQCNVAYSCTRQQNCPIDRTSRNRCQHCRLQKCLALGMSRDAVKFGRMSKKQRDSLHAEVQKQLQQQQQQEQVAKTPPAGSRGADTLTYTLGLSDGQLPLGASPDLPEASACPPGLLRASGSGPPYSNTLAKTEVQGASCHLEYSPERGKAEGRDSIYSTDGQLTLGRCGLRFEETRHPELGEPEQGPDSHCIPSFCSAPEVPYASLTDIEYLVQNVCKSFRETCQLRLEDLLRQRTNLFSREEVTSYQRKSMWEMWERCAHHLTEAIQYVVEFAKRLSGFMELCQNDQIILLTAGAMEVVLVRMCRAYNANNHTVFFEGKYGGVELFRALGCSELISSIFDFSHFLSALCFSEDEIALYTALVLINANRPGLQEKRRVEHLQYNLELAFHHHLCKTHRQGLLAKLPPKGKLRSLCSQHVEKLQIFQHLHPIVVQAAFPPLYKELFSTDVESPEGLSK
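Read-out: Photinus luciferase luminescence; inhibitors lower reporter signal. Insect Schneider cells with Gal4-ROR gamma fusion under metallothionein promoter, UAS reporter; 700 uM final copper sulfate induction, 20 hr, ambient temperature.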
ATXN viability = viability counter-screen for ATXN expression inhibitors | S2 cells (HEK-293 line with an ATXN2-luciferase reporter) viability, CellTiter-Fluor protease fluorescence, 24 h | 400,000 tested, 0.49% active | Potency, µM (highest dose often 56.7 µM), hits mostly cytotoxic; further: nearly all actives have a fitted effect of over 40% in size
HepG2 tox = kills HepG2 cells in TGF-b inhibitor counter-screen; HepG2 CAGA-GFP viability, ATP luminescence, 18 h; 410,000 tested, 0.76% active; AID 588856; Potency, µM (series often up to 46.1 µM), for the others: top-dose activity change, negative = cytotoxicity, actives largely listed as cytotoxic
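CellTiter-Glo luminescence gave cytotoxicity after 18 hours at 37 degrees C. The cells were HepG2 CAGA-GFP in 1% FBS DMEM, stimulated with 500 pg/mL TGF-beta after compound addition. %Activity was normalised to no-cell wells (complete cell-killing) and DMSO (no toxicity), and curves were fitted and classified.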
Starred values were filed as active, the others as inactive; i = inactive; ? = inconclusive; · = not tested or not shown; [ ] = another dose, or the depositor's remark. Most compounds without a hit are left out; they make up all but 6.3% or so of the library. The call rests on the fitted dose curve; in most records, active means well fitted curve in the direction sought with a large enough effect; inconclusive means small, poorly fitted or top-dose-only effect, or another doubt; inactive means no such curve, though single readings can be large; an effect the other way counts as inactive or inconclusive. Potency means the concentration at half of the fitted maximal effect.

SMILES | TGFb SMAD3 inh | Gal4-VP16 FLuc | ATXN2 expr inh | RORgamma inh | ATXN viability | HepG2 tox
CC12CCC(C(=O)Nc3ccc(Br)cn3)(OC1=O)C2(C)C (centres undefined) | 0% | 1% | -13% | 24% | i | 4.5µM*
Cc1cccc(-c2nc(CCNC(=O)Cc3ccccc3)cs2)c1 | 0% | · | · | · | · | -30%
CCOc1ccc(OCc2cccc(C(=O)N/N=C/c3cccnc3)c2)cc1 | 11% | -13% | 2.1µM* | -2% | i | -38%
S=c1[nH]ncn1/N=C/c1cccc(Oc2ccccc2)c1 | -20% | 7.1µM* | 13% | 2.8µM* | i | -12%
C[C@@H](C(=O)NCc1nc2ccccc2[nH]1)[C@@H]1C[C@@]1(C)[C@@H](NC(=O)OCc1ccccc1)c1ccccc1 | · | -10% | · | 39% | · | ·
Cc1ccc(C(=O)Nc2cccc(C(=O)N/N=C/c3ccc(O)cc3)c2)cc1 | 5% | ? | ? | -17% | i | -1%
O=S(=O)(Nc1cc(Sc2cccc3cccnc23)c(O)c2ccccc12)c1ccccc1 | · | 2.8µM* | · | 1.3µM* | · | ·
N#C/C(=C(/O)COc1ccc(Br)cc1)c1nnc2n1CCCCC2 | -3% | ? | · | -21% | i | 4%
CC(C)C[C@H](NC(=O)[C@H](CC(C)C)NC(=O)[C@H](Cc1ccc(O)cc1)NC(=O)CNC(=O)[C@H](C)NC(=O)[C@H](CO)NC(=O)[C@H](CC(N)=O)NC(=O)[C@H](CC(C)C)NC(=O)[C@@H](NC(=O)[C@H](Cc1c[nH]c2ccccc12)NC(=O)CN)[C@@H](C)O)C(=O)NCC(=O)N1CCC[C@H]1C(=O)N1CCC[C@H]1C(=O)N1CCC[C@H]1C(=O)NCC(=O)N[C@@H](Cc1ccccc1)C(=O)N[C@@H](CO)C(=O)N1CCC[C@H]1C(=O)N[C@@H](Cc1ccccc1)C(=O)N[C@@H](CCCNC(=N)N)C(N)=O | · | -4% | · | 7% | · | ·
COc1ccc(OC)c(CCNC(=O)C(C)n2c(C)c3cnn(-c4ccccc4)c(=O)c3c2C)c1 (centres undefined) | -15% | · | -4% | · | i | -19%
CC(=Nc1ccccc1O)c1sc2ccccc2c1O | ? | ? | · | 2µM* | ? | -88%
N#CC1=C(SCC(=O)NC23CC4CC(CC(C4)C2)C3)NC(=O)C(C#N)C12CCCCC2 (centres undefined) | 11µM* | 16µM* | ? | ? | ? | -26%
O=C(CSc1ccccc1)NCc1ccc2c(c1)CCN2C(=O)c1ccc(F)cc1 | 15% | · | · | · | · | -16%
CC(C)=CCC/C(C)=C/CNC(=O)CC1C[C@H](C(=O)N2CCOCC2)[C@@]2(C)c3[nH]c4ccccc4c3CCN2C1=O (some centres undefined) | ? | · | ? | · | · | -19%
Cc1cccc(NC(=O)CSc2nc3c(oc4ccccc43)c(=O)n2C(C)C)c1 | -16% | · | -12% | · | ? | -21%
COCCCNC(=O)CSc1nc2cc3c(cc2c(=O)n1CCCCCC(=O)NCc1ccc2c(c1)OCO2)OCO3 | -2% | · | · | · | · | -2%
CCOc1ccccc1NC(=O)C1(S(=O)(=O)c2ccc(Cl)cc2)CC1 | -8% | 6% | -11% | -13% | i | 1%
CC(C)Oc1ccc(CNC(=S)N/N=C/c2ccc([N+](=O)[O-])cc2)cc1 | -16% | 3.2µM* | -18% | 2.5µM* | i | 0%
CNc1ccc(-c2nc3ccccc3s2)cc1 | · | ? | · | 1.4µM* | · | ·
CC1(C(=O)O)CCCN1C(=O)c1cccc(C(F)(F)F)c1 (centres undefined) | 2% | · | 20% | · | i | -7%
CC(=O)N1CCC[C@@]2(CCN(C(=O)Nc3ccccc3)C2)C1 | · | -2% | · | 6% | · | ·
CC1(C(=O)Nc2ccc3c(c2)OCO3)CCN1C(=O)CCc1ccc(Cl)cc1Cl (centres undefined) | -3% | · | -7% | · | 28µM* | -18%
Clc1ccc(/C=C/c2ccc3ccccc3n2)c(Cl)c1 | 30% | · | · | · | · | 8%
CCC(c1nnnn1Cc1ccccc1)N(Cc1ccccc1)Cc1cc2cc(C)ccc2[nH]c1=O (centres undefined) | ? | · | · | · | · | -15%
Cc1ccc2c(Cl)cc(Cl)c(OCC(=O)NC(C)(C)C)c2n1 | ? | ? | -28% | 7.1µM* | · | -24%
SMILES | TGFb SMAD3 inh | Gal4-VP16 FLuc | ATXN2 expr inh | RORgamma inh | ATXN viability | HepG2 tox
Cc1ccc2oc(C(=O)N(Cc3sccc3C)C3CCS(=O)(=O)C3)c(C)c2c1 (centres undefined) | · | · | · | · | · | -20%
CCCN(CCC)c1ccc(/C=C/c2ccnc3ccccc23)cc1 | 217% | · | · | · | · | 10µM*
COc1ccccc1Cn1c(CCCO)nc2ccccc21 | ? | 13% | -12% | -31% | ? | 6%
Cc1ccc(NC(=O)C2CCC2)cc1S(=O)(=O)N1CCCCCC1 | -14% | · | -24% | · | i | -11%
Cc1cccc(C(=O)Nc2ccc(C(=O)/C=C/c3ccncc3)cc2)c1 | 11µM* | 13µM* | 1% | ? | i | -52%
CCc1ccc(NC(=S)Nn2cnnc2)cc1 | 0% | 0% | 3% | 1.1µM* | i | -1%
CCCC1O[C@@H]2C[C@H]3[C@@H]4CCC5=CC(=O)C=C[C@]5(C)[C@H]4[C@@H](O)C[C@]3(C)[C@]2(C(=O)CO)O1 (some centres undefined) | 9% | 4% | 3% | 13µM* | i | -29%
CN(C(=O)CSc1ncnc2sc(-c3ccccc3)cc12)C1CCS(=O)(=O)C1 (centres undefined) | -2% | ? | -34% | 11µM* | i | -8%
CCn1cc(C(=O)NCCOC)c(=O)c2cc(S(=O)(=O)N3CCOCC3)ccc21 | -11% | · | -1% | · | i | -3%
c1ccc(Cn2c(CN3CCCC3)nc3ccccc32)cc1 | -1% | ? | 0% | 14µM* | i | -20%
Cc1ccc(C(=O)Nc2ccc(Br)cc2)cc1S(=O)(=O)NCc1ccccc1 | 16µM* | · | ? | · | ? | -54%
O=C(CCl)Nc1cccc(-c2cnc3ccccc3n2)c1 | 7.1µM* | -8% | ? | 6% | · | 11µM*
CCOc1ccc(-c2[nH]ncc2-c2ccccc2)c(O)c1 | ? | ? | · | 13µM* | ? | -33%
COc1cccc(/C=N/NC(=S)Nc2cccc(S(=O)(=O)N(C)C)c2)c1 | -21% | 4.5µM* | -30% | 1.6µM* | i | -27%
CCOc1ccc(-n2ccnc2SCC(=O)Nc2nnc(CC)s2)cc1 | 12% | 4% | 16% | 10µM* | i | -1%
COc1ccc(/C=N/Nc2cc(C)nc3c(C)cccc23)cc1 | ? | ? | ? | ? | ? | 13µM*
COC(C)(C)CCCC(C)C/C=C/C(C)=C/C(=O)O (centres undefined) | · | -1% | · | 25% | · | ·
CCOC(=O)CNC(=O)CSc1nnc(SCC(=O)NCC(=O)OCC)s1 | 2% | 3% | 2% | -16% | i | 0%
COc1ccc(C2C=C(c3ccc(F)cc3)NC(=S)N2)cc1OC (centres undefined) | -19% | ? | · | 8.9µM* | i | -10%
Cc1ccc(-n2c(-c3ccncc3)n[nH]c2=S)cc1 | 7% | -7% | 20% | 11µM* | i | 10%
O=C(NCC1(N2CCOCC2)CCCC1)c1cnn(-c2ncc3c(n2)-c2ccccc2CC3)c1C1CC1 | · | · | · | · | i | ·
Cc1nc(N2CCOCC2)c2c(C(=O)N3CCN(c4cc(Cl)ccc4C)CC3)c(C)oc2n1 | -6% | · | · | · | · | 6%
